# Data from PubChem BioAssay AID1053 (University of Pittsburgh Molecular Library Screening Center, 2008).
# Several values for one entry are separate records, joined by “and”; a condition that tells them apart may be missing. Equal values may be shown once. Unmarked numbers belong to inactive results. Activity calls are given as the source filed them. The rule behind the calls is not given here.
# Molecular target: Serine/threonine-protein kinase PLK1 (Homo sapiens) (UniProt P53350)
# Test: Plk1 polo box domain binding inhibitors, SAR follow-up, biochemical, fluorescence polarization, purchased analogs (AID 1053)
# Conditions: Plk1 PBD fluorescence polarization peptide binding; at 20 µM; stronger effect = higher value
# Sequence of Serine/threonine-protein kinase PLK1 (Homo sapiens) (P53350 whole entry, looked up, the tested form may be a part): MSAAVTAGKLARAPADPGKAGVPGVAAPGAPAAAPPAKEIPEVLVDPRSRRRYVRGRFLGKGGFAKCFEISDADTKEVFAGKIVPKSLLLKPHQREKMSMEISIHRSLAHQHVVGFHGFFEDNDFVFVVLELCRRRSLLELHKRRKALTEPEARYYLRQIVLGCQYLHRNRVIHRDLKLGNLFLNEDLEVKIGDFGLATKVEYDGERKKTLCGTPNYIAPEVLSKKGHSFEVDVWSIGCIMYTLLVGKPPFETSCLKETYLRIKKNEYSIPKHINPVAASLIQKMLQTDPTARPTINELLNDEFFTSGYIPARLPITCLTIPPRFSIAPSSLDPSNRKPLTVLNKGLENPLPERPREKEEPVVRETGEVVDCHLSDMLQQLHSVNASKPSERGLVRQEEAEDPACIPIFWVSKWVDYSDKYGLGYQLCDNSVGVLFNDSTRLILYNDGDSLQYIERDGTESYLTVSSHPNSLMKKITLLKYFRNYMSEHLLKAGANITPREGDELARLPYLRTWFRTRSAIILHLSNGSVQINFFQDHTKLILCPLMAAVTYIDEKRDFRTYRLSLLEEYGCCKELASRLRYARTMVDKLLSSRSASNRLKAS
row,Compound,inhibition
1,CCOC(=O)c1ccc(N=Cc2c(O)n(C)c(=O)n(C)c2=O)cc1,-54.3%
2,CCOC(=O)c1ccc(NC(=O)c2ccc(NC(=O)CC)cc2)cc1,-9.03%
3,CCOC(=O)c1ccc(NC(=O)C2Oc3ccccc3OC2C)cc1 (stereo not drawn),-28.8%
4,CCOC(=O)c1ccc(NC(=O)c2ccc3snnc3c2)cc1,-21.6% and -22.3%
5,O=C(COC(=O)c1ccc(NC(=O)c2ccc([N+](=O)[O-])cc2)cc1)c1ccccc1,61.8% (active)
6,CCOC(=O)c1ccc(NC(=O)c2cncc(Br)c2)cc1,-31.4%
7,COc1ccc(N(CN2C(=O)c3ccccc3C2=O)C(=O)C(F)(F)F)cc1,-44.5%
8,CCOC(=O)c1ccc(NC(=O)C2Cc3ccccc3C(=O)O2)cc1 (stereo not drawn),-59.4%
